The structures appear in SMILES notation. Active and inactive are the calls of the source.

In test [1] the test system is Plasmodium falciparum Sir2 (PF13_0152, Sir2A). As to the kind of experiment: Plasmodium falciparum Sir2A binding compounds – biochemical, small-molecule microarray, 635 nm fluorescence, primary screen (AID 1098).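 Also: score merges spot fluorescence intensity with its signal-to-noise ratio.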 Conditions: fluorescence 635 nm, higher = more signal.
Test [2] is described as follows: probe aDKK1 binding to arrayed compounds – biochemical, biotinylated probe, 635/667 nm fluorescence, primary screen (AID 1099).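 Also: score merges 667nm spot fluorescence with signal to noise across triplicate slides.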 The note with it: small-molecule microarray, higher = more signal.
Test [3] is described as follows: probe aCHRDL2 binding to arrayed compounds – biochemical, biotinylated probe, 635/667 nm fluorescence, primary screen (AID 1100). The note with it: small-molecule microarray, higher = more signal.
The nature of test [4]: change in splice reporter luminescence, either direction, cell-based, HEK293, spliceosome inhibition project, primary screen (AID 1101).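 Also: HEK293 cells carrying a splicing-competent luciferase reporter gene; test concentration not given here.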 Conditions: HEK293 splicing luciferase reporter, 24 h, higher = more signal, called active from +8 up or from −8 down. Background: In a reporter assay the amount or activity of a reporter protein is the signal.
Test [5] deals with Fibroblast growth factor 10 (Homo sapiens) (UniProt O15520). As to the kind of experiment: compounds binding fibroblast growth factor 10 – biochemical, small-molecule microarray, 635 nm fluorescence, primary screen (AID 1102). The note with it: FGF10 binding, fluorescence 635 nm, higher = more signal.
Sequence of Fibroblast growth factor 10 (Homo sapiens) (O15520 whole entry, looked up): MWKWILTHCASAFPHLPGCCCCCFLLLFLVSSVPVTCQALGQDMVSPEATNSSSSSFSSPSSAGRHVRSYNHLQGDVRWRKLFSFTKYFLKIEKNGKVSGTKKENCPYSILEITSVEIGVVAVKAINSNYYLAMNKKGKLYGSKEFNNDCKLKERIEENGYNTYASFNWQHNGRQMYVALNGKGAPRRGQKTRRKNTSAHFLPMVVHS
Test [6] concerns glycogen synthase kinase-3 (GSK3A per assay name; protocol says GSK3B). As to the kind of experiment: compounds binding glycogen synthase kinase-3 – biochemical, small-molecule microarray, 635 nm fluorescence, GSK3A, primary screen (AID 1103). Also: the record names both GSK3A and GSK3B. Conditions: fluorescence 635 nm, higher = more signal.
In test [7] the target is Epidermal growth factor receptor (Homo sapiens) (UniProt P00533). As to the kind of experiment: compounds binding epidermal growth factor receptor – biochemical, small-molecule microarray, 635 nm fluorescence, primary screen (AID 1104).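 Also: score merges 667 nm emission intensity with spot signal to noise over triplicate slides.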 Conditions: EGFR binding, higher = more signal.
Sequence of Epidermal growth factor receptor (Homo sapiens) (P00533 whole entry, looked up): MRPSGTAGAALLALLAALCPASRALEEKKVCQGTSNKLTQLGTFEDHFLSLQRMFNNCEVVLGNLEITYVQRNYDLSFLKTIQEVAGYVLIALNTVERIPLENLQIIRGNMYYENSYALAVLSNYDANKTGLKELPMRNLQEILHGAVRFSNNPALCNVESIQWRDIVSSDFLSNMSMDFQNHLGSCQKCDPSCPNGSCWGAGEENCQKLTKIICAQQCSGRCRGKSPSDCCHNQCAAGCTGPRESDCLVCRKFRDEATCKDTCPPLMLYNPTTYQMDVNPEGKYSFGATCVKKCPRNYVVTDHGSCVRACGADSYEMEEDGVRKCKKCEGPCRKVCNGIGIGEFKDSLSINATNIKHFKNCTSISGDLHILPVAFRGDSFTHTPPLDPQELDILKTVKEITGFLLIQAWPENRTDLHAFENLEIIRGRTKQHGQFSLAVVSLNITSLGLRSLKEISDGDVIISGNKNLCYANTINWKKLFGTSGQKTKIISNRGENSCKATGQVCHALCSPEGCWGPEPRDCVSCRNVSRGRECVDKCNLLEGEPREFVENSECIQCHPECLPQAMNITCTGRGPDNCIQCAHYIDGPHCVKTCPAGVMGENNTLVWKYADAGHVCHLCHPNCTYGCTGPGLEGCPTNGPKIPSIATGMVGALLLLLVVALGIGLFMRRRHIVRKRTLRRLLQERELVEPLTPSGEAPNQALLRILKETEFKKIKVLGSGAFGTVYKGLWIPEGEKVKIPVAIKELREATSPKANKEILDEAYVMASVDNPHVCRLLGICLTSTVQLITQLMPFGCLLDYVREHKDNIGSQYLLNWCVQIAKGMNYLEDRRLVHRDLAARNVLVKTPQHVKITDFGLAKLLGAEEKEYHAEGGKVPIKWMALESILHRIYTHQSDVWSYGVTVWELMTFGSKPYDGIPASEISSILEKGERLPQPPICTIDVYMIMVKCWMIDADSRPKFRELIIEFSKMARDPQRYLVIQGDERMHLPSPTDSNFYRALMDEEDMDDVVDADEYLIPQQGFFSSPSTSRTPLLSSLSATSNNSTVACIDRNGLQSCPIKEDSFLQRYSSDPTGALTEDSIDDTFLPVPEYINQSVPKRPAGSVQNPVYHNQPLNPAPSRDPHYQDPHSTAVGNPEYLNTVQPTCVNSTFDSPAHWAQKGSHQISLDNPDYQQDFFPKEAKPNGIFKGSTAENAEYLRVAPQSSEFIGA
For test [8], the target named is Follistatin-related protein 3 (Homo sapiens) (UniProt O95633). As to the kind of experiment: compounds binding follistatin-related protein 3 – biochemical, small-molecule microarray, 635 nm fluorescence, primary screen (AID 1105).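 Also: score merges emission near 667 nm and signal to noise per printed spot across three slides.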 The note with it: FSTL3 binding, higher = more signal.
Sequence of Follistatin-related protein 3 (Homo sapiens) (O95633 whole entry, looked up): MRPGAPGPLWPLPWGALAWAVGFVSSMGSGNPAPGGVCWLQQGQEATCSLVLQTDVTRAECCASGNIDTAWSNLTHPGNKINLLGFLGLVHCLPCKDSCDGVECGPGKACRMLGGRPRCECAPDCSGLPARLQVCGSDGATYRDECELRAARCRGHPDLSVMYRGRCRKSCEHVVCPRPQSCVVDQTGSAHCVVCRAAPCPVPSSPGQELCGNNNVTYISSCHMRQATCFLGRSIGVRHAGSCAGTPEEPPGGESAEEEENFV
Test [9] deals with Dickkopf-related protein 1 (Homo sapiens) (UniProt O94907). As to the kind of experiment: small molecules binding DKK1 protein – biochemical, small-molecule microarray, 635 nm fluorescence scan, primary screen (AID 1106).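 Also: score merges emission near 667 nm with signal to noise over three replicate slides.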 The note with it: higher = more signal.
Sequence of Dickkopf-related protein 1 (Homo sapiens) (O94907 whole entry, looked up): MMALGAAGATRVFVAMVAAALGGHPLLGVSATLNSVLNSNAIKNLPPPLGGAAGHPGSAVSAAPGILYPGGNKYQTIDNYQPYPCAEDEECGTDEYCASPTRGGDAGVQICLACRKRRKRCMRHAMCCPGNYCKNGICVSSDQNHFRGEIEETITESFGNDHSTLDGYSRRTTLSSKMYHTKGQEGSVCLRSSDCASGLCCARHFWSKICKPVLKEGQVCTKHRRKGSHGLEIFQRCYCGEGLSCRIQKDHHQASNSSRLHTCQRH
Test [10] relates to Inhibin beta A chain (activin A). As to the kind of experiment: small molecules binding activin A – biochemical, small-molecule microarray, 635 nm fluorescence scan, primary screen (AID 1107).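 Also: mouse activin A protein probed at 4.33 µg/mL on printed slides; score merges bound-protein fluorescence near 667 nm with spot signal-to-noise.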 The note with it: INHBA, higher = more signal.
Test [11] concerns Human papillomavirus type 1a protein E7 (residues 44-93). As to the kind of experiment: small molecules binding HPV E7 44-93 – biochemical, small-molecule microarray, residues 44-93, 635 nm fluorescence, primary screen (AID 1108).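 Also: E7 fragment applied at 1 µg/mL in TBST for 1 h at 4 C; score combines spot fluorescence with its signal to noise ratio.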 The note with it: fluorescence 635 nm, higher = more signal.
The nature of test [12]: hepatitis C replication reporter changes, two-sided – Huh7 cells, luciferase reporter, HCV replication inhibitor project, primary screen (AID 1109).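 Also: huh7 hepatoma cells harbouring a luciferase neomycin HCV replicon reporter; luciferase luminescence as measure of HCV replicon replication; test concentration not given here.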 The note with it: Huh7 HCV replicon luciferase reporter, 48 h; higher = more signal.
In test [13] the target is Left-right determination factor 2 (Homo sapiens) (UniProt O00292). As to the kind of experiment: small molecules binding LEFTY2 protein – biochemical, small-molecule microarray, 635 nm fluorescence scan, primary screen (AID 1110). Conditions: higher = more signal.
Sequence of Left-right determination factor 2 (Homo sapiens) (O00292 whole entry, looked up): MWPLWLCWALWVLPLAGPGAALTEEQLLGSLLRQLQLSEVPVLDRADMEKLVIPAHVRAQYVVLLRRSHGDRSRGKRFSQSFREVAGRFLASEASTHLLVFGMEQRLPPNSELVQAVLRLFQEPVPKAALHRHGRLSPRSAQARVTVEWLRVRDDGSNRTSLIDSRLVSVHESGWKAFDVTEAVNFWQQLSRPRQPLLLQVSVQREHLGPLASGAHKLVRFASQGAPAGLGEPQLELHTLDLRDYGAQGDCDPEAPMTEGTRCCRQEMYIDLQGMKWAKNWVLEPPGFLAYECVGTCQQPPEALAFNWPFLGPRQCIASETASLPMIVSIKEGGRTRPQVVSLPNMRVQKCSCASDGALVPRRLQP
The target in test [14] is Calmodulin-1 (Homo sapiens) (UniProt P0DP23). As to the kind of experiment: small molecules binding calmodulin-1 with EGTA – biochemical, small-molecule microarray, Cy5-labelled CALM1, profiling panel (AID 1111).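 Also: labelled calmodulin applied in Tris saline Tween buffer holding calcium plus EGTA and DTT.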 Conditions: Cy5-CALM1 binding fluorescence, higher = more signal.
Test [15] has the same target. As to the kind of experiment: small molecules binding Ca-loaded calmodulin-1 – biochemical, small-molecule microarray, Cy5-labelled CALM1, plus calcium, artefact control for SMM control-protein annotation, profiling panel (AID 1112).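 Also: score merges spot fluorescence with signal to noise from triplicate slides.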 The note with it: Cy5-CALM1 binding fluorescence, higher = more signal.
A short description of test [16]: probe aWnt5a binding to arrayed compounds – biochemical, biotinylated probe, 635/667 nm fluorescence, primary screen (AID 1113).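 Also: score merges 667 nm fluorescence intensity with signal-to-noise per printed feature.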 Conditions: small-molecule microarray, higher = more signal.
Test [17] can be described thus: probe aShh binding to arrayed compounds – biochemical, biotinylated probe, 635/667 nm fluorescence, primary screen (AID 1114).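 Also: probe is biotin-labelled aShh protein from a stem cell growth factor screen; measures binding of labelled protein to compounds printed on the slide; score merges feature fluorescence at 667 nm with signal-to-noise.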 The note with it: small-molecule microarray, higher = more signal.
The nature of test [18]: probe aNog binding to arrayed compounds – biochemical, biotinylated probe, 635/667 nm fluorescence, primary screen (AID 1115).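 Also: probe is biotinylated aNog protein used at 0.15 µg/mL for 1 h at 4 C; z-score combines 667 nm fluorescence of each spot with its signal to noise.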 The note with it: small-molecule microarray, higher = more signal.
The target in test [19] is Torsin-1A-interacting protein 1 (Homo sapiens) (UniProt Q5JTV8). As to the kind of experiment: compound microarray binding of lysate hLAP1 – cell lysate, small-molecule microarray, COS7 lysate, 635/667 nm fluorescence, primary screen (AID 1116). Conditions: 635 nm fluorescence, higher = more signal.
Sequence of Torsin-1A-interacting protein 1 (Homo sapiens) (Q5JTV8 whole entry, looked up): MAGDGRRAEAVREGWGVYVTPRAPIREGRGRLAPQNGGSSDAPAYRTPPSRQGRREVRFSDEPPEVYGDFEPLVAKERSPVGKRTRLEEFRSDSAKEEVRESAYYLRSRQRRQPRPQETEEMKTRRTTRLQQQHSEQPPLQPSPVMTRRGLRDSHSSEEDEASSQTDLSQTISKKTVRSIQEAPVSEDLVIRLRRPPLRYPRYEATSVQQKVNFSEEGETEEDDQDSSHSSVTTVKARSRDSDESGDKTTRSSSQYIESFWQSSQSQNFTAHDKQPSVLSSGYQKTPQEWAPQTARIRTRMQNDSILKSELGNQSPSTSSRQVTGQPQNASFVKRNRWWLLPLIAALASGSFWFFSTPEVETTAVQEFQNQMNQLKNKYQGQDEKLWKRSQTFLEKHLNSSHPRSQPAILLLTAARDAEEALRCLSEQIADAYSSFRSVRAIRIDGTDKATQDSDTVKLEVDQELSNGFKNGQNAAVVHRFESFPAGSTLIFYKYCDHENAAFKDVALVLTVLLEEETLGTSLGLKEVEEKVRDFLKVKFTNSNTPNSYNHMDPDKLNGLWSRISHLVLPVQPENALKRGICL
Test [20] concerns the target Alpha-bungarotoxin (Bungarus multicinctus) (UniProt P60615). As to the kind of experiment: compounds binding labelled alpha-BTX control protein – biochemical, small-molecule microarray, Alexa647 label, 635/667 nm fluorescence, artefact control for SMM control protein annotation, profiling panel (AID 1117). The note with it: alpha-BTX-A647 binding fluorescence, higher = more signal.

Sequence of Alpha-bungarotoxin (Bungarus multicinctus) (P60615 whole entry, looked up): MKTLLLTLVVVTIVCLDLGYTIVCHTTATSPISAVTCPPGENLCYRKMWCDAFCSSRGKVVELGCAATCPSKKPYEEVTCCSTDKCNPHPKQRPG

For `COc1cc(NN2C(C(O)C3CCCCC3)C=CC3C(=O)N(c4ccccc4)C(=O)C32)cc(OC)c1OC` (stereo not given), the composite z-score in [1] is 1.11; in test [2], 0.946; in test [3], 1.43; in test [5], 0.448; in test [6] it was 0.893; in [7], -0.455. Also, the composite z-score is 0.722 in test [8]; -1.37 in test [9]; 0.591 in test [10]; 1.05 in [11]; -0.79 in [13]; 2.13 in test [14]. Further, the composite z-score in [15] was 1.23; in [16], 0.141; in test [17], -0.11; in [18] it was 0.658; in test [19] it was 1.5; in test [20], 1.98. Moreover, the figures for the z-score in test [4] and in test [12] were -0.983 (inactive) and -1.1, respectively.
For the molecule `CCOC(=O)C=Cc1cc(F)ccc1O`, the composite z-score was 0.188 in test [1]; -0.137 in [2]; -0.31 in test [3]; 0.168 in test [5]; -0.126 in test [6]; 0.0683 in [7]. For the same molecule, the composite z-score in test [8] was 0.0871; in test [9], -0.258; in test [10] it was 0.835; in test [11], 0.261; in test [13], -0.251; in test [14], -0.297. Moreover, the composite z-score is -0.352 in [15]; -0.0462 in [16]; 0.0469 in test [17]; -0.181 in test [18]; -0.207 in test [19]; 0.0531 in test [20]. Further, the z-score in test [4] is -1.37 (inactive); in test [12], -1.36.
Take `C=C[C@@H](C)[C@@H](OC(=O)Nc1ccc(SC)cc1)c1ccc(OCCO)cc1`: the composite z-score was 1.4 in [1]; -0.289 in [2]; 0.753 in [3]; 0.472 in test [5]; 0.335 in [6]; 0.0159 in test [7]. The composite z-score was 0.426 in test [8]; -0.185 in [9]; 0.0303 in test [10]; 1.27 in test [11]; -0.0734 in [13]; 1.24 in test [14]. Also, the composite z-score in [15] was 0.305; in test [16], -0.0512; in test [17], -0.0192; in test [18] it was -0.358; in [19], 0.882; in test [20], 0.954. In addition, the figures for the z-score in [4] and in test [12] were -1.01 (inactive) and -0.181, respectively.
Turning to `Nc1cc(Br)ccc1C(=O)O`, the composite z-score is -0.0113 in test [1]; 0.149 in test [2]; -0.155 in test [3]; 0.339 in test [5]; 0.285 in test [6]; 0.029 in [7]. The composite z-score in test [8] is 0.111; in test [9], 0.241; in test [10], 0.0301; in [11], -0.0633; in test [13], 0.285; in [14], 0.955. Moreover, the composite z-score in test [15] is 0.885; in test [16], -0.0045; in [17], -0.0626; in test [18], 0.0558; in test [19], 0.0546; in test [20] it was 1.39. Besides, the z-score in test [4] was -0.00991 (inactive); in test [12], -0.518.
With `[N-]=[N+]=NCc1ccccc1[C@@H]1OC(c2ccc(OCCCO)cc2)=N[C@]1(Cc1ccccc1N=[N+]=[N-])C(=O)NCCN1CCOCC1`, the composite z-score came out at 1.54 in [1]; 0.251 in test [2]; 0.851 in [3]; 1.51 in test [5]; 1.34 in test [6]; 0.218 in test [7]. The composite z-score in test [8] worked out at 1.23; in [9] it was 0.331; in test [10], 0.533; in test [11], 1.4; in test [13], 0.466; in test [14] it was 0.969. The composite z-score in test [15] was 0.0714; in test [16], 0.0944; in [17] it was -0.0289; in test [18], 0.597; in test [19], 0.495; in test [20] it was 0.446. For the same molecule, the z-score in test [4] was -0.312 (inactive); in test [12] it was -1.66.
For `C=C(C(=O)CC[C@H](OC(=O)c1ccccc1-c1ccccc1C(=O)O)c1ccccc1OCCO)C(C)C`, the composite z-score was 1.01 in test [1]; -0.175 in [2]; -0.459 in [3]; 0.238 in [5]; 0.304 in test [6]; -0.388 in [7]. Further, the composite z-score is 0.176 in test [8]; 0.273 in test [9]; 1.16 in [10]; 0.649 in test [11]; 0.346 in test [13]; -0.246 in [14]. The composite z-score in test [15] was -0.4; in [16], -0.0573; in [17], 0.108; in test [18] it was 0.0718; in [19], 1.31; in test [20] it was 1.26. The values for the z-score in test [4] and in test [12] were -0.456 (inactive) and -1.59, respectively.

The record behind these values is PubChem BioAssay.
